Measurements published in PubChem BioAssay AID1209 (Sanford-Burnham Center for Chemical Genomics, 2008).
“And” between values parts separate entries of the source, which are not always exact repeats. Equal entries are not always repeated. Out of some 190,000 compounds screened, about 810 (0.43%) were called active. Rule as the data show it: active = inhibition above about 50%; inactive = the rest. The list comes from a sample in which actives are over-represented; it also holds similar structures and randomly drawn compounds.

biological target: Mannose-6-phosphate isomerase (Homo sapiens) (UniProt P34949); experiment: inhibitors of human PMI, primary screen, biochemical, fluorescence intensity, coupled assay (AID 1209); conditions: purified PMI enzyme, at 20 µM, stronger effect = higher value;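 also: plate controls were DMSO vehicle for no effect and wells lacking substrate for full effect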
Sequence (P34949 whole entry, looked up): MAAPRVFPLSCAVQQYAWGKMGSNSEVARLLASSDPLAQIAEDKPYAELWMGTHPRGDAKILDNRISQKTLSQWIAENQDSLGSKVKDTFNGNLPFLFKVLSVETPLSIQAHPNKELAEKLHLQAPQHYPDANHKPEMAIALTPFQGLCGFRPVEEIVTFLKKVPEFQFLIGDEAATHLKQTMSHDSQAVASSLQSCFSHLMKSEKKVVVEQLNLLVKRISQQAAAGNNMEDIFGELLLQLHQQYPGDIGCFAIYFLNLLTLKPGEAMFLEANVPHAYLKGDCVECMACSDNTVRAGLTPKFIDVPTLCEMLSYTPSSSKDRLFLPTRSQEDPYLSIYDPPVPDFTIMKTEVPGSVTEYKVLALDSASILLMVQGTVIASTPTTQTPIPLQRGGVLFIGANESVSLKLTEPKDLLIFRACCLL

inhibition, active:
Oc1ccc(CNc2ccccc2)c2cccnc12 50.5%
CC(C)(C)NC(=O)c1cc(-c2ccccc2)n[nH]1 70.1%
CN(C)c1cc(N/N=C\c2ccccc2)nc(N(C)C)n1 59.2%
Cc1c(N=C2C=CC(=O)c3ccccc32)c(=O)n(-c2ccccc2)n1C 55.2%
Cc1ccc(S(=O)(=O)NCC(=O)N(c2ccccc2)C(C(=O)NCc2ccccc2)c2ccco2)cc1 (stereo not given) 57.1%
COc1cc(/C=C2\CC/C(=C\c3cc(OC)c(O)c(OC)c3)C2=O)cc(OC)c1O 59.3%
COC(=O)Cc1c(C(=O)OC)nnn1-c1cccc(C(F)(F)F)c1 75.8%
Cc1cc(C)c2nc3s/c(=C/c4ccccc4)c(=O)n3c2c1 57.6%
CC(=O)c1cc2c(O)c(O)ccc2o1 81.1%
Oc1cc(-c2ccccc2)c2ccccc2c1 82.6%
CCc1cc(N2CCOCC2)cc2c1[nH]c1ccccc12 55.4%
CC1Cc2ccccc2N1C(=O)CSc1nnc(-c2ccc(S(=O)(=O)N3CCCC3)cc2)n1C (stereo not given) 60.6%
Cc1ccc(S(=O)(=O)/N=C2/C=C(Sc3ncn[nH]3)C(=O)c3ccccc32)cc1 101%
O=C(N/N=C/c1ccc(N2CCOCC2)o1)c1cccc([N+](=O)[O-])c1 79%
COc1ccccc1NC(=S)Nc1cccc2cnccc12 69.6%
CC1=C/C(=N\OS(=O)(=O)c2ccccc2)C(C(C)C)=CC1=O 78.5%
CCOC(=O)c1sc(NC(=O)CSc2nc(C)cc(-c3ccccc3)n2)c(C#N)c1C 61.2%

inhibition, inactive:
O=c1c2cc(Br)ccc2nc(-c2ccc([N+](=O)[O-])cc2)n1O -3.6%
CN1CCC(N(C)C(=O)/C=C/c2cn(-c3ccccc3)nc2-c2cccs2)CC1 -5.9%
Cc1ccc2c(c1)sc(C)[n+]2CCCS(=O)(=O)[O-] 9.6%
O=C(CCC1CCCCC1)NCCN1C2=NC[C@H](Cc3ccccc3)N2C[C@H]1Cc1ccc(O)cc1 8%
O=C(C1CC1)N1N=C(C2CCCCC2)CC1(O)C(F)(F)F (stereo not given) 6.9%
O=C(O)CC1S/C(=N/N=C/c2ccc(-c3ccc(Cl)c([N+](=O)[O-])c3)o2)NC1=O (stereo not given) -9%
COC(=O)c1c(-c2ccccc2)csc1NC(=O)C1CC=CCC1C(=O)O (stereo not given) -6.8%
CCN1CCCC1CNS(=O)(=O)c1cccc(C(F)(F)F)c1 (stereo not given) -14.5%
CCn1c(NCc2ccccn2)nc2c1c(=O)n(C)c(=O)n2C -0.4%
CC1=CC(=O)C(C(C)C)=CC1=NC(=O)c1ccc(C)cc1 46.6%
CC(C)(C)Cc1nnc(NC(=O)Cc2ccc([N+](=O)[O-])cc2)s1 -4.5%
CC12c3ccccc3C(c3ccccc31)C1C(=O)N(Cc3cccnc3)C(=O)[C@H]12 (stereo not given in full) 4.1%
Cc1c(Br)c([N+](=O)[O-])nn1CC(=O)Nc1ccccn1 7.8%
Cc1ccc(NCC(=O)N/N=C/c2c[nH]c3ccccc23)cc1 0%
CCCN1CCC(NC(=O)CCc2nnc(Cc3cc(OC)ccc3OC)o2)CC1 7.2%
Cc1cccc(C)c1-n1cccc1/C=C1\SC(=S)N(c2cccc(C(=O)O)c2)C1=O 1.3%
CCOC(=O)c1sc(NC(=O)CSc2nnnn2-c2ccccc2)c(C(=O)OCC)c1C 14.3%
COCCNC(=O)c1ccc(CN2CCOCC2)cc1 -8.4%
Cc1c(Nc2cc(N3CCCC(C)C3)c3nonc3c2[N+](=O)[O-])c(=O)n(-c2ccccc2)n1C (stereo not given) 45.8%
CCOC(=O)c1cc(C(C)=O)c(=O)[nH]c1C 2.7%
CC(OC(=O)c1cccnc1Cl)C(=O)Nc1ccc2c(c1)OCCO2 (stereo not given) -6.6%
COc1ccc(CN2C(=O)c3ccccc3C2C(=O)NCCc2ccccc2)c(OC)c1 (stereo not given) 17.9%
Cc1c(OCC(F)(F)F)ccnc1CS(=O)c1nc2ccccc2[nH]1 (stereo not given) 30.6% and 46.2%
O=C(Nc1ccc(N2CCN(c3ccccc3)CC2)c(F)c1)C1CC1 -5.7%
COc1ccc(-c2cc(C(=O)Nc3sc4c(c3C#N)CCCC4)c3ccccc3n2)cc1 7.1%
COc1ccc(C(=O)/C=C/C(=O)N(Cc2ccccc2OC)C(C(=O)NC2CCCCC2)c2ccncc2)c(O)c1 (stereo not given) 13.1%
Nc1nc(-c2ccccc2)c(-c2ccccc2)s1 -1.1%
CCN(CC)c1ccc(C=Nc2ccc(C)cc2C)c(O)c1 -0.7%
CCOC(=O)c1ccc(CC(=O)c2ccc(O)cc2O)o1 -14.1%
CNC[C@H](O)c1cccc(O)c1 -1.6%
COc1cc(-c2nnco2)cc(OC)c1OC 15%
O=C(Nc1nc(-c2ccccc2)cs1)C1COc2ccccc2O1 (stereo not given) 9.1%
Cc1ccc(N2C(=O)CC(SCC(=O)Nc3ccc(S(N)(=O)=O)cc3)C2=O)cc1 (stereo not given) 16.8%
CSCC[C@H](NC(=O)c1cc([N+](=O)[O-])ccc1Cl)c1nc2ccccc2[nH]1 16.7%
CC(=O)Nc1nc(SCc2ccc(Cl)cc2Cl)n[nH]1 2%
O=C(COC(=O)c1cnccn1)NCc1ccc2c(c1)OCO2 -15.9%
Cc1ccc(Oc2ccc(NC(=O)c3ccco3)cc2)cc1 6.1%
O=c1c(-c2ccc(O)cc2)coc2cc(OC3OC(CO)C(O)C(O)C3O)cc(O)c12 (stereo not given) -6.4%
Cc1ccc[n+](CC(=O)c2ccc(NC(=O)c3ccccc3)cc2)c1 -10.6%
S=C(NCCCn1ccnc1)Nc1ccc(Cl)cc1Cl 5.5%
Cc1cc(C)c2nc3s/c(=C/c4ccc5c(c4)n(C)c(=O)n5C)c(=O)n3c2c1 37.9%
CCOC(=O)C(NC(=O)CC)(Nc1ccc(S(=O)(=O)Nc2ncccn2)cc1)C(F)(F)F (stereo not given) 0.5%
NCc1oc(-c2ccccc2)cc1C(=O)O -55.4%
O=C(Nc1cccc(S(=O)(=O)N2CCCC2)c1)c1ccc2ccccc2n1 10%
Cc1cc(C)nc(Nc2n[nH]c(-c3ccccc3C)n2)n1 3.4%
Cc1ccc2c(c1)sc[n+]2Cc1ccccc1 -11.9%
O=S(=O)(NCCNS(=O)(=O)c1cccs1)c1cccs1 -15.3%
COc1ccccc1N1C(=O)CC(Sc2nc(C)cc(C)n2)C1=O (stereo not given) 0.4%
COc1ccc(C2CC2/C(C)=N/OC(=O)c2cccs2)cc1 (stereo not given) -5.4%
COc1ccc(OCc2nnc(SCC(=O)O)n2N)cc1 4.6%
Cc1ccccc1N1C(=O)CSC1=C(C#N)C#N -15.3%
CCC(C)(C)NC(=O)CN(Cc1ccc2c(c1)OCO2)C(=O)CCC(=O)Nc1nccs1 -5%
COc1cc(C(=O)Nc2ccc(C(C)=O)cc2)c(Br)c(OC)c1OC 2.4%
OCCCNC(=S)Nc1ccc2nccnc2c1 -2.7%
COc1ccc(OC)c(-n2c(=S)[nH]c3c(sc(=S)n3-c3ccccc3)c2=O)c1 9.9%
COC(=O)c1ccc(C2C(Oc3ccccc3)C(=O)N2CCc2ccc(OC)c(OC)c2)cc1 (stereo not given) -2.9%
O=C(NCc1ccccn1)Nc1cccc(NC(=O)NCc2ccccn2)c1 14.5%
CC(C)(C)C(=O)CSc1nc2c(c(-c3cccs3)c1C#N)CCC2 -25.9%
N#CCN1CCCC(C(N)=O)C1 (stereo not given) -5.3%
CN(CCC1CCOCC1)C(=O)CC1C(=O)NCCN1C/C=C/c1ccccc1 (stereo not given) 5.6%
O=C1c2ccccc2C(=O)N1CCc1c[nH]c2ccc(O)cc12 22.1%
O=C(NCCN1CCCC1)c1ccc(Cn2c(=S)[nH]c3ccc(Br)cc3c2=O)cc1 -24.9%
COc1ccc([C@@H]2C[C@H]3CN(c4ccccc4)C(=O)[C@]34CCCN24)c(OC)c1OC -8.3%
Cn1c(COc2ccc([N+](=O)[O-])cc2)nnc1SCC(N)=O -9.7%
CC(C)(CNS(C)(=O)=O)SCc1ccc(Cl)cc1 -12.2%
Cc1cc(C)nc(-n2nc(C)cc2NC(=O)c2cccc(S(=O)(=O)N3CCCCC3)c2)n1 15.9%
C/C=C/c1c(F)c(F)c(Oc2ccc(C(=O)O)cc2)c(F)c1F -3.5%
CCOC(=O)Cc1csc(SCn2nnc3ccccc3c2=O)n1 1.9%
CC1(C)CC(=O)c2c(oc3cc(O)c(O)cc23)C1 47.6%
CC(C)C[C@H](NS(=O)(=O)c1ccc(Br)cc1)C(=O)O 5.2%
CC(=O)Nc1nc2c(c3c1c(=O)oc1ccccc13)CCCCC2 -2.8%
CCc1ccc(C(=O)COC(=O)c2n[nH]c3ccccc23)cc1 -0.2%
CC(=O)c1c(O)c(C)c(-c2ccccc2)n(-c2ccccc2)c1=O 2.2%
